These molecules were tested on HepG2 (assay: GSK_TCMDC: Percent inhibition of human HepG2 cell line. Test compounds present at 10uM.).
Assay type: functional
CCCCN(Cc1cnccc1-c1ccc(Br)cc1)c1ccc(C(O)(C(F)(F)F)C(F)(F)F)cc1.O=C(O)C(F)(F)F showed an Inhibition of 10%.
Cc1c(N)ccc2[nH]c(-c3ccc(N)cc3)nc12 gave an Inhibition of 0%.
Work on Cc1cc(I)ccc1Nc1nc2nonc2nc1Nc1ccc(I)cc1C yielded an Inhibition of 78%.
With C/C=C/COc1ccc(-c2c(C)[nH]c(C)c(Cl)c2=O)cc1 the Inhibition was 0%.
With O=C(NC1CCN(c2ccnc3cc(Cl)ccc23)C1)c1ccc(F)cc1F.O=C(O)C(F)(F)F (configuration not stated) the Inhibition was 31%.
In the case of C#C[C@H]1O[C@@H](n2cnc3c(Nc4cc(Br)cc(C(F)(F)F)c4)ncnc32)[C@H](O)[C@@H]1O, the Inhibition is reported as 21%.
For CC(C)C[C@H]1C(=O)N[C@H](C2Cc3ccccc3C2)C(=O)N1[C@@H](C(=O)Nc1ccccc1OCc1ccccc1)c1ccc(F)cc1F, the Inhibition was 12%.
With CCOc1ccc(C=CC(=O)Nc2ccc3nc(N4CCN(C)CC4)cc(C)c3c2)cc1OC the Inhibition was 0%.
For CCN(CCCN1CCCCC1)c1cc(C)nc(Nc2ccc(Br)cc2F)n1.O=C(O)C(F)(F)F, the Inhibition was 32%.
For Cl.N=C(N)c1cc(Cl)cc(NC(=O)Nc2cc(Cl)cc(C(=N)N)c2)c1, the Inhibition was 4%.
In the case of Br.CC1(C)NC(N)=NC(=N)N1OCCCOc1ccc(N)cc1, the Inhibition is reported as 66%.
With CC(=O)C1=NN(c2ccc(Cl)cc2)C(c2cccs2)N1c1ccccc1 (configuration not stated) the Inhibition was 0%.
O=C1Nc2ccccc2/C1=N/NC(=S)N1CCOCC1 showed an Inhibition of 51%.
O=C(O)C(F)(F)F.c1cc(CNCCc2ccncc2)cc(-c2ccc(-c3nc4ccccc4[nH]3)cc2)c1 gave an Inhibition of 28%.
CC(C)Oc1cc2c(cc1NS(=O)(=O)c1ccc(-c3ccc(Cl)cc3)cc1F)CCN(C)CC2.Cl showed an Inhibition of 29%.
Molecule CN(C)CCN(Cc1ccc(-c2ccc(CNCCc3ccccc3)cc2)nc1)C(=O)CCC1CCCC1.O=C(O)C(F)(F)F has an Inhibition of 98%.
CC(=O)Nc1nc(C(=O)Nc2cccc(-c3ccc(-c4nc5cccc(C)c5[nH]4)cc3)c2)cs1 gave an Inhibition of 100%.
With COc1cccc2cc(C(=O)N[C@@H](CC(C)C)C(=O)N[C@H](/C=N/NC(=O)c3ccccc3)Cc3c[nH]cn3)oc12 the Inhibition was 3%.
In the case of O=C(NCCCc1ccccc1)c1csc(C2CCCN(C(=O)c3ccc(O)c(-c4cccc5ccccc45)c3)C2)n1 (configuration not stated), the Inhibition is reported as 3%.
O=C(Nc1cc(F)cc(-c2cccnc2)c1)c1ccc2c(=O)n(Cc3ccccc3)cnc2c1 was tested, and the Inhibition was 7%.
For COc1ccc2c(=NN=Cc3cccc(Cl)c3)cc(C)[nH]c2c1, the Inhibition was 3%.
O=C(NCCc1cccc(Cl)c1Cl)c1cnc(N2CCN(c3ccncc3)CC2)c(Cl)c1.O=C(O)C(F)(F)F gave an Inhibition of 47%.
Cc1nccc2c(NC(=O)N[C@@H]3CCN(c4ncc(C(F)(F)F)cc4Br)C3)cccc12.Cl was tested, and the Inhibition was 21%.
For CC1(C)N=C(N)N=C(N)N1OCc1cc2ccccc2cc1CON1C(N)=NC(N)=NC1(C)C, the Inhibition was 0%.
Cc1c(F)cc(C(=O)NC2CC2)cc1-c1ccc2c(cnn2S(=O)(=O)c2ccc(C#N)cc2)c1 gave an Inhibition of 17%.
Br.CC1(C)NC(N)=NC(=N)N1OCCCOc1ccccc1N gave an Inhibition of 70%.
Oc1ccc(Cl)cc1CN1CCCC(COC(c2ccc(F)cc2)c2ccc(F)cc2)C1 (configuration not stated) gave an Inhibition of 20%.

From ChEMBL document CHEMBL1157539, “Thousands of chemical starting points for antimalarial lead identification” (Nature, 2010)
